Test [1] can be described thus: BSK_BF4T_SRB: Viability Assessment in the BioMAP Diversity Plus: BF4T Assay (AID 2284274).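 Note: total cell protein by sulforhodamine B staining as a cytotoxicity measure.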 The conditions noted are these: primary human bronchial epithelial cells with fibroblasts. The method, boiled down:
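Co-culture of human bronchial epithelial cells and dermal fibroblasts (BioMAP BF4T) exposed 24 h. Total protein by sulforhodamine B staining (0.1% SRB after 10% TCA fixation, 560 nm) in parallel cultures; fitted vs DMSO.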

Read-out in test [2]: urokinase Plasminogen Activator (uPA), PLAU (gene 5328)
The test can be described thus: BSK_BF4T_uPA: BioMAP Diversity Plus: BF4T Assay for urokinase Plasminogen Activator (uPA) Biomarker Activity (AID 2284275). The following applies: primary human bronchial epithelial cells with fibroblasts. The procedure, abridged: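 Co-culture of human bronchial epithelial cells and dermal fibroblasts; uPA quantified by ELISA 24 hours after dosing, fitted relative to DMSO. Parallel SRB total-protein staining assessed overt cytotoxicity.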

Read-out in test [3]: Matrix Metallopeptidase 9 (MMP9), MMP9 (gene 4318)
Description: BSK_BF4T_MMP9: BioMAP Diversity Plus: BF4T Assay for Matrix Metallopeptidase 9 (MMP9) Biomarker Activity (AID 2284276). The following applies: primary human bronchial epithelial cells with fibroblasts. The procedure, abridged:
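Co-culture of human bronchial epithelial cells and dermal fibroblasts dosed for 24 h; MMP-9 quantified by ELISA and fitted upward versus DMSO. Cytotoxicity monitored in parallel cultures by SRB total-protein staining at the biomarker time point.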

Read-out in test [4]: Interleukin-8 (IL8), CXCL8 (gene 3576)
Description: BSK_IMphg_IL8: BioMAP Diversity Plus: IMphg Assay for Interleukin-8 (IL8) Biomarker Activity (AID 2284277). The following applies: primary human endothelial cells with macrophages. The method, boiled down: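 Co-culture of human venular endothelial cells and macrophages exposed to chemicals for 24 h; IL-8 quantified by ELISA and compared against the DMSO baseline, with SRB total-protein staining in parallel cultures for cytotoxicity.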

Read-out in test [5]: Intercellular Adhesion Molecule 1 (ICAM1), ICAM1 (gene 3383)
Description: BSK_BE3C_ICAM1: BioMAP Diversity Plus: BE3C Assay for Intercellular Adhesion Molecule 1 (ICAM1) Biomarker Activity (AID 2284278).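 For outcome: cell-surface ICAM-1 protein level quantified by ELISA.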 The following applies: primary human bronchial epithelial cells. The method, boiled down:
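Human primary bronchial epithelial cultures; compound added; 24 h incubation; cell-surface ICAM-1 measured by ELISA; signal increase fitted relative to DMSO negative control.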

Read-out in test [6]: Interferon-inducible T-cell alpha chemoattractant (ITAC), CXCL11 (gene 6373)
Description: BSK_BE3C_ITAC: BioMAP Diversity Plus: BE3C Assay for Interferon-inducible T-cell alpha chemoattractant (ITAC) Biomarker Activity (AID 2284279). The conditions noted are these: primary human bronchial epithelial cells. The method, boiled down:
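ELISA for I-TAC in primary human bronchial epithelial cultures 24 h post-treatment, fitted relative to DMSO baseline in positive direction. Cytotoxicity checked in parallel cultures by sulforhodamine B protein staining.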

Read-out in test [7]: Interleukin-8 (IL8), CXCL8 (gene 3576)
The test can be described thus: BSK_BE3C_IL8: BioMAP Diversity Plus: BE3C Assay for Interleukin-8 (IL8) Biomarker Activity (AID 2284280). The following applies: primary human bronchial epithelial cells. The procedure, abridged:
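IL-8 signal gain, normalised to DMSO vehicle, was scored after a 24 h chemical exposure of primary human bronchial epithelial cells, with detection by ELISA.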

Read-out in test [8]: Epidermal growth factor receptor (EGFR), EGFR (gene 1956)
The test can be described thus: BSK_BE3C_EGFR: BioMAP Diversity Plus: BE3C Assay for Epidermal growth factor receptor (EGFR) Biomarker Activity (AID 2284281). The conditions noted are these: primary human bronchial epithelial cells. The procedure, abridged: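 Compound is added to human bronchial epithelial cells, cells incubate 24 h, then EGFR is detected by ELISA. Values reflect positive-direction fitting relative to DMSO.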

Read-out in the next test: KRT18 (gene 3875)
Description: BSK_BE3C_Keratin818: BioMAP Diversity Plus: BE3C Assay for Keratin 818 Biomarker Activity (AID 2284282). The following applies: primary human bronchial epithelial cells. The procedure, abridged: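 Chemicals are added to human lung bronchial epithelial primary cells (BE3C system) and incubated 24 h. Keratin 8/18 is then measured by ELISA, with parallel SRB total-protein staining gauging overt cytotoxicity.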

Read-out in test [9]: Matrix Metallopeptidase 9 (MMP9), MMP9 (gene 4318)
Description: BSK_BE3C_MMP9: BioMAP Diversity Plus: BE3C Assay for Matrix Metallopeptidase 9 (MMP9) Biomarker Activity (AID 2284283). The following applies: primary human bronchial epithelial cells. The method, boiled down: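 Cells were dosed, incubated 24 h, then assayed for MMP-9 by ELISA; activity was fitted upward against DMSO. The system used human lung primary bronchial epithelial cells, with SRB total-protein staining run alongside for cytotoxicity.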

Read-out in test [10]: Plasminogen activator inhibitor-1 (PAI1), SERPINE1 (gene 5054)
The test can be described thus: BSK_CASM3C_PAI1: BioMAP Diversity Plus: CASM3C Assay for Plasminogen activator inhibitor-1 (PAI1) Biomarker Activity (AID 2284284).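 Note: PAI-1 protein level measured by ELISA 24 h after dosing.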 The conditions noted are these: primary human coronary artery smooth muscle cells.

Read-out in test [11]: Monocyte Chemoattractant Protein-1 (MCP1), CCL2 (gene 6347)
Description: BSK_hDFCGF_MCP1: BioMAP Diversity Plus: hDFCGF Assay for Monocyte Chemoattractant Protein-1 (MCP1) Biomarker Activity (AID 2284285). The following applies: primary human foreskin fibroblasts. The method, boiled down: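 Human foreskin fibroblasts (hDFCGF system) were exposed to compound and secreted MCP-1 was measured by ELISA after 24 hours. Activity was fitted relative to DMSO. Cytotoxicity was checked by SRB total-protein staining in parallel cultures.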

Read-out in test [12]: Vascular cell adhesion molecule 1 (VCAM1), VCAM1 (gene 7412)
The test can be described thus: BSK_IMphg_VCAM1: BioMAP Diversity Plus: IMphg Assay for Vascular cell adhesion molecule 1 (VCAM1) Biomarker Activity (AID 2284286). The following applies: primary human endothelial cells with macrophages. The method, boiled down:
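Human venular endothelial cells co-cultured with macrophages; VCAM-1 quantified by ELISA 24 h after dosing, fitted in the positive direction against DMSO. Cytotoxicity was checked in parallel cultures by SRB total-protein staining (0.1% SRB after 10% TCA fixation, 560 nm).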

Read-out in test [13]: Intercellular Adhesion Molecule 1 (ICAM1), ICAM1 (gene 3383)
The test can be described thus: BSK_hDFCGF_ICAM1: BioMAP Diversity Plus: hDFCGF Assay for Intercellular Adhesion Molecule 1 (ICAM1) Biomarker Activity (AID 2284287). The conditions noted are these: primary human foreskin fibroblasts. The procedure, abridged: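 Primary human foreskin fibroblasts (hDFCGF system) dosed with chemical; ICAM-1 quantified by ELISA at 24 h relative to DMSO. Parallel SRB total-protein staining to assess overt cytotoxicity.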

Read-out in a further test: CD40, CD40 (gene 958)
The test can be described thus: BSK_IMphg_CD40: BioMAP Diversity Plus: IMphg Assay for CD40 Biomarker Activity (AID 2284288). The conditions noted are these: primary human endothelial cells with macrophages. The procedure, abridged: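 Venular endothelial cells co-cultured with macrophages (human primary), CD40 measured by ELISA 24 h after dosing. Positive-direction fit vs DMSO baseline; cytotoxicity tracked by SRB total-protein staining in parallel cultures.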

Read-out in test [14]: TIMP metallopeptidase inhibitor 2 (TIMP2), TIMP2 (gene 7077)
The test can be described thus: BSK_hDFCGF_TIMP2: BioMAP Diversity Plus: hDFCGF Assay for TIMP metallopeptidase inhibitor 2 (TIMP2) Biomarker Activity (AID 2284289). The following applies: primary human foreskin fibroblasts. The method, boiled down:
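Primary human foreskin fibroblasts in the hDFCGF system, dosed for 24 h; TIMP-2 level measured by ELISA, fitted in the positive direction against DMSO; cytotoxicity checked in parallel by sulforhodamine B total protein staining.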

Read-out in test [15]: Interleukin-1 alpha (IL1a), IL1A (gene 3552)
Description: BSK_IMphg_IL1a: BioMAP Diversity Plus: IMphg Assay for Interleukin-1 alpha (IL1a) Biomarker Activity (AID 2284290). The conditions noted are these: primary human endothelial cells with macrophages. The procedure, abridged: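 Human venular endothelial cells co-cultured with macrophages, IMphg system. IL-1α is measured by ELISA 24 h after dosing and fitted in the positive direction against DMSO. Cytotoxicity is assessed by SRB staining of parallel cultures.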

Read-out in test [16]: E-selectin (Homo sapiens) (UniProt P16581)
The test can be described thus: BSK_IMphg_ESelectin: BioMAP Diversity Plus: IMphg Assay for Eselectin Biomarker Activity (AID 2284291). The conditions noted are these: primary human endothelial cells with macrophages. The method, boiled down:
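Human venular endothelial cell–macrophage co-culture, E-selectin measured by ELISA 24 h after chemical dosing. Signal fitted in the positive direction against DMSO as negative control and baseline.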

The nature of test [17]: BSK_IMphg_SRB: Viability Assessment in the BioMAP Diversity Plus: IMphg Assay (AID 2284292).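 Note: measured one day after compound addition.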 The following applies: primary human endothelial cells with macrophages. The procedure, abridged:
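Human venular endothelial cells with macrophages, 24 h after chemical dosing; total protein by 0.1% SRB staining after 10% TCA fixation, read at 560 nm. Positive-direction fitting versus DMSO baseline.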

Read-out in test [18]: Macrophage colony-stimulating factor (MCSF), CSF1 (gene 1435)
Description: BSK_IMphg_MCSF: BioMAP Diversity Plus: IMphg Assay for Macrophage colony-stimulating factor (MCSF) Biomarker Activity (AID 2284293). The conditions noted are these: primary human endothelial cells with macrophages. The procedure, abridged: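 Co-culture of human venular endothelial cells and macrophages, 24 hours of chemical exposure. M-CSF quantified by ELISA, with parallel SRB total-protein staining for cytotoxicity; activity fitted relative to DMSO.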

What is called AC50 is the midpoint of the concentration-response curve, whichever way the signal moves.

Where “and” joins values, the source holds several entries; their conditions need not be identical. Equal values may be shown once. Where a structure was tested more than once in an assay, its records may differ in their call. Calls of active or inactive are those of the source. Rule for the calls: active = hit-call score of the fitted dose curve at least 0.9, where 1 is the maximum; inactive = score below 0.9.

Sequence of E-selectin (Homo sapiens) (P16581 whole entry, looked up): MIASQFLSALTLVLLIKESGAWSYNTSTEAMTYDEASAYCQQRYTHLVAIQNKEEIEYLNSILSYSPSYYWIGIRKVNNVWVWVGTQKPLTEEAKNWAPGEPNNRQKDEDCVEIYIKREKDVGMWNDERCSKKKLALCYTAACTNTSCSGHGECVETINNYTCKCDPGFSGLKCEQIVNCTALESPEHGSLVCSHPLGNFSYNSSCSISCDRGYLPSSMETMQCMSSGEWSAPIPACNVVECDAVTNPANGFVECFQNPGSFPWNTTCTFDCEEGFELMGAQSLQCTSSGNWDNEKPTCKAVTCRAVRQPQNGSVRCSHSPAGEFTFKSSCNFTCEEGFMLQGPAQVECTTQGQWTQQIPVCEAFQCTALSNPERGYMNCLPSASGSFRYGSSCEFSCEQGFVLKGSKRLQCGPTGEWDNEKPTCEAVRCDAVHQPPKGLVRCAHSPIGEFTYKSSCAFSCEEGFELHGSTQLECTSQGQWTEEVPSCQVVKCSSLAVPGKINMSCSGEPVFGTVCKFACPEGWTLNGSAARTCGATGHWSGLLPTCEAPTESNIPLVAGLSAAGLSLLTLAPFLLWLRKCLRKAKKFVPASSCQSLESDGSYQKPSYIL

Turning to `CCNS(=O)(=O)C(F)(F)C(F)(F)C(F)(F)C(F)(F)C(F)(F)C(F)(F)C(F)(F)C(F)(F)F`, the AC50 was 44.7 µM (active) and 41.4 µM (active) in test [1]; 47.3 µM (active) in test [2]; 30 µM (active) and 39.9 µM (active) in test [3]; 21.3 µM (active) and 27.2 µM (active) in [4]; 40.3 µM (active) in [5]; 40 µM (active) and 35.2 µM (active) in test [6]. For the same compound, the AC50 in [7] was 16.4 µM (active) and 22.6 µM (active); in test [8], 38.2 µM (active) and 23.3 µM (active); with KRT18 (gene 3875) it was 21.5 µM (active) and 21.8 µM (active); in [9] it was 30 µM (active) and 18.5 µM (active); in [11] it was 49.3 µM (active) and 46.9 µM (active); in test [12], 48 µM (active) and 49.6 µM (active). In addition, the AC50 in test [13] was 42.5 µM (active) and 48.4 µM (active); with CD40, CD40 (gene 958), 26.6 µM (active); in [14] it was 30 µM (active) and 46.5 µM (active); in test [16], 10.8 µM (active) and 30 µM (active). The outcome in test [2] is “inactive”; in test [5], “inactive”; in [10] it was “inactive”; with CD40, CD40 (gene 958), “inactive”; in test [15], “inactive”; in [17] it was “inactive”. Also, the result in test [18] was inactive.

These data come from PubChem BioAssay (EPA / NIEHS).
